Only some compounds are listed: those with a hit (about 19% of all), similar ones and a draw of the others.
Lassa entry inh – qHTS for Inhibitors of binding or entry into cells for Lassa Virus; Potency, µM (doses to about 37.9 µM), inactives show top-dose activity change, negative = inhibition, usual class: inhibitors; Lassa virus pseudotype entry inhibition, cell reporter; AID 540256, 2011; actives 1.2% (n = 300,000); calls by dose curve; tested in HEK293 cells; further: potency means the concentration at half of the fitted maximal effect; on the % scale 0 is the no-effect control and ±100 the full control effect; nearly all actives have a fitted effect of over 50% in size
MARV entry inh – qHTS for inhibitors of binding or entry into cells for Marburg Virus; Potency, µM (highest dose often 37.8 µM), for the others: at the highest dose activity change, negative = inhibition, actives largely listed as inhibitors; actives 1.8% (n = 300,000); Marburg virus pseudotyped entry inhibition, cell reporter; calls by dose curve; tested in HEK293 cells; further: potency means the concentration at half of the fitted maximal effect; on the % scale 0 is the no-effect control and ±100 the full control effect
Shiga toxin inh – A qHTS for Small Molecule Inhibitors of Shiga Toxin; Vero cells, Shiga toxin protein synthesis inhibition reporter; inhibition, % at 38.7 µM; actives 9.2% (n = 290,000); AID 2315, 2010; in the data active means inhibition mostly above about 28%, no sharp cut-off; inactive means mostly below about 43%; further: 0% is about no effect
Pf growth 48h – Primary qHTS for delayed death inhibitors of the malarial parasite plastid, 48 hour incubation. P. falciparum luciferase growth in erythrocytes, 48 h. AID 504832, 2011. Potency, µM (highest dose often 28.7 µM), without a hit: at the highest dose activity change, negative = inhibition, usual class: inhibitors. actives 5.9% (n = 310,000); further: potency means the concentration at half of the fitted maximal effect; on the % scale 0 is the no-effect control and ±100 the full control effect
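Parasite viability was followed by luminescence of a genomically integrated firefly luciferase. Cultures held 0.1% parasitemia at 2% hematocrit (final), incubated under 5% CO2 at 37 C.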
Cycloheximide cs – Cycloheximide Counterscreen for Small Molecule Inhibitors of Shiga Toxin | max response, % | cell reporter, cycloheximide protein synthesis inhibition counterscreen | actives 12% (n = 300,000); in the data active means max response mostly above about 13%, no sharp cut-off; inactive means mostly below about 14%; further: read at 38.3 µM for the half of the compounds with a filed dose; 0% is about no effect
Pf growth 96h – Primary qHTS for delayed death inhibitors of the malarial parasite plastid, 96 hour incubation; P. falciparum luciferase reporter growth, 96 h; Potency, µM (top dose mostly 28.7 µM), for inactives: at the highest dose activity change, negative = inhibition, usual class: inhibitors; actives 6.9% (n = 320,000); further: potency means the concentration at half of the fitted maximal effect; on the % scale 0 is the no-effect control and ±100 the full control effect
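Parasite growth measured via integrated firefly luciferase reporter in P. falciparum. Infected erythrocytes at 2% hematocrit, 0.05% parasitemia final were treated 96 hours at 37 C under 5% CO2, and luminescence was read.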
* hit, by the source's call; i = inactive; ? = inconclusive; nt = not tested or not shown; + = active, no number; [ ] = remark or other dose. Unless noted, the call rests on the fitted dose curve; in most records, active means well fitted inhibition curve with a large enough effect; inconclusive means small, poorly fitted or top-dose-only effect, or another doubt; inactive means no such curve, though single readings can be large or run the other way.

SMILES	Lassa entry inh	MARV entry inh	Shiga toxin inh	Pf growth 48h	Cycloheximide cs	Pf growth 96h
Clc1ccc(COc2cccc(CNCc3ccncc3)c2)cc1	?	0%[46.1 µM]	-4	0%	12	?
CN(Cc1ccco1)Cc1ccc(O)c2ncccc12	nt	nt	nt	?	nt	10.4µM*
Cc1nnc(N/N=C/c2ccc(Br)cc2)n1N	nt	nt	nt	81%	10.0*	15µM*
c1ccc(COc2cccc(CNCc3cccs3)c2)cc1	-4%	?	41	38%	24*	?
O=C(COc1ccc2c(c1)CCC2)N1CCN(c2ccccc2F)CC1	0%	5%	-12	14%	-2	19%
CC(/C=C/c1ccc(N(C)C)cc1)=N/N=C1/NC(=O)CC(C(=O)Nc2ccc(Cl)cc2)S1 (stereo unspecified)	1%	?	60*	55%	48*	-3%
Cc1ccc(C(=O)NNC(=S)Nc2cccc3ccccc23)s1	17%	0%	67*	107%	30*	1%
Cc1ccc(-c2noc(C3CCCN(C(=O)c4ccc(F)cc4F)C3)n2)cc1 (stereo unspecified)	?	1%	17	-24%	15*	?
O=C(Nc1cccc2ccccc12)c1ccc([N+](=O)[O-])s1	?	-26%	7	12µM*	2	5.2µM*
COc1cc(CNC23CC4CC(CC(C4)C2)C3)ccc1OCc1ccccc1	20%[46.1 µM]	5µM*	11	?	-2	-20%[5.75 µM]
CC(C)c1ccc(-c2noc(C3CCCN(C(=O)c4ccc(F)cc4F)C3)n2)cc1 (stereo unspecified)	?	?	38*	?	55*	51%
CCCOc1ccc(NC(=O)C2CC(=O)N/C(=N/N=C(C)/C=C/c3ccc(N(C)C)cc3)S2)cc1 (stereo unspecified)	-8%	-2%	82*	46%	40*	?
O=C(COC(=O)c1ccc([N+](=O)[O-])s1)Nc1ccccc1	-13%	3%	11	2%	-3	-23%
COc1ccc(/C=N/Nc2nnc(C)n2N)cc1OC(C)=O	?	?	13	nt	12*	25%
CC(C)(C)OC(=O)N1CCC(NC(=O)c2ncn(Cc3ccccc3)c2C(=O)NC2CCN(C(=O)OC(C)(C)C)CC2)CC1	nt	nt	nt	5.22µM*	nt	?
CN(C)S(=O)(=O)c1ccc(C(=O)OCC(=O)Nc2ccc(OC(F)F)cc2)cc1	-10%[46.1 µM]	?	22	10%	-2	45%
O=C(NNC(=S)Nc1cccc2ccccc12)c1cccc(Br)c1	?	5%	-13	nt	11	13%
CCON=O	nt	nt	nt	-75%	nt	2.7µM*
COc1ccccc1NC(=O)CN1CCN(c2ccccc2F)CC1	?	15%[46.1 µM]	-15	?	-1	57%
COc1ccc(NC(=O)C2CC(=O)N/C(=N/N=C/c3ccccc3)S2)cc1 (stereo unspecified)	?	?	-5	5%	0	11%
Cc1ccc(C(=O)Nc2cc([N+](=O)[O-])ccc2F)s1	?	-13%	+	20%	10	11%
Cn1c(O)c(N=NC(=O)Cn2ccc(C(F)(F)F)n2)c2ccccc21	17%	?	9	-12%	-3	?
COc1cc(CNCc2cccs2)ccc1OCc1ccccc1	11%	-84%	7	36%	26*	?
O=C(Nc1cccnc1)c1ccc([N+](=O)[O-])cc1Cl	3%	?	12	7%	6	69%
COC(=O)c1cc(-c2ccc(OC)cc2)nc2nc(SC)[nH]c(=O)c12	?	?	-7	-10%	-2	-11%
SMILES	Lassa entry inh	MARV entry inh	Shiga toxin inh	Pf growth 48h	Cycloheximide cs	Pf growth 96h
COc1ccc(Cc2nnc(Nc3ccc(Cl)cc3)[nH]c2=O)cc1	nt	-2%	16	?	18*	?
CCCc1nc2c(C)ccc(C)c2c(N)c1CC	-24%	9.2µM*	-10	13µM*	1	9.3µM*
COc1ccc(Cc2nnc(Nc3ccccc3OC)[nH]c2=O)cc1	3%	7%[46.1 µM]	-10	?	-2	-5%
O=C(CCN1C(=O)/C(=C/c2ccccc2Cl)SC1=S)NNC(=O)c1cccnc1	2%	?	24	3%	6	39%
CC(/C=C/c1ccc(N(C)C)cc1)=N\N=C1\NC(=O)CC(C(=O)Nc2ccccc2)S1 (stereo unspecified)	?	?	63*	62%	49*	23%
NC1=NC(=O)NC1(c1ccccc1)c1ccccc1	13%[46.1 µM]	-4%	nt	nt	nt	nt
COc1cc(CNCc2ccccn2)ccc1OCc1ccc(Cl)cc1	-7%	?	36	?	16	-27%
CCOc1nonc1C(=N)/C(C(C)=O)=C(\C)O	-6%	-1%	-11	nt	-3	0%
COc1ccccc1Nc1nnc(Cc2ccccc2)c(=O)[nH]1	-9%[46.1 µM]	22%[46.1 µM]	-2	22%	-2	12µM*
CCc1c(N)nc(N)nc1Nc1ccc(C)c(C)c1	2%[46.1 µM]	?	nt	nt	nt	nt
O=C(Nc1ccccc1F)c1ccc([N+](=O)[O-])s1	?	?	83	10µM*	38*	4.1µM*
O=C(NCc1ccccn1)C1CN(S(=O)(=O)c2ccccc2)CCN1S(=O)(=O)c1ccccc1 (stereo unspecified)	-2%	1%[46.1 µM]	17	-14%	7	-3%
COc1ccc(N2CCN(CC(=O)Nc3nc(C)cs3)CC2)cc1	-25%	-19%	-14	-4%	-1	i
Cc1nnc(N/N=C/c2ccc(-c3ccc(Br)cc3)o2)n1N	-2%	16%[46.1 µM]	62	?	15	3.7µM*
CC(=Nc1ccccc1N)c1c(C)cc(=O)n(O)c1O	nt	nt	57.3*	nt	31.2*	nt
COc1ccc(/C=N/Nc2nnc(C)n2N)cc1OC	?	?	-5	?	11	-4%
Cc1ccc(CC(=O)Nc2cc([N+](=O)[O-])ccc2F)cc1	nt	nt	-13	21%	2	22%
Cc1ccccc1NC(=S)N(CCCN1CCOCC1)Cc1ccccn1	2%	12%	-15	7%	-4	?
CCCOc1ccc(NC(=O)C2CC(=O)N/C(=N/N=C(\C)CCc3ccc4c(c3)OCO4)S2)cc1 (stereo unspecified)	-7%	-3%	-11	3%	-3	?
Cc1ccc(NC(=O)CN(C)C(=O)CSc2nc3ccccc3o2)cc1	5%	?	3	55%	6	2%
CN(C)NC(=O)c1ccc([N+](=O)[O-])s1	nt	nt	-7	10µM*	-3	12µM*
Cc1nn(C)c(=S)[nH]c1=S	16%[46.1 µM]	20%[46.1 µM]	nt	nt	nt	nt
COc1cc(CNCc2ccccn2)ccc1OCc1cccc(Cl)c1	-2%	?	73	?	25*	?

Screening data: PubChem BioAssay, National Center for Advancing Translational Sciences (NCATS)
